Our source for the inhibition values is PubChem BioAssay AID435003 (Sanford-Burnham Center for Chemical Genomics, 2010).

The campaign covered roughly 330,000 compounds. About 1,700 (0.52%) were called active. For the sample, actives were picked, then their nearest neighbours and some compounds at random. Unmarked numbers belong to inactive results. No stated cut-off is given here; in the data, active means inhibition above about 50%; inactive means the rest.

This assay in a line: lowers stimulated NF-kB reporter luminescence – cell-based, uHTS, TCR NF-kB activation inhibitor project, primary screen (AID 435003). To be noted: Jurkat, PMA/ionomycin-induced NF-kB luciferase reporter, at 4 µM, active compounds read high. (In general: In a reporter assay the amount or activity of a reporter protein is the signal.)
With `O=C(NCCC1CCCCN1S(=O)(=O)c1ccc(F)cc1)C(=O)NC1CC1` (stereo unspecified), the inhibition (commonly the drop in the measured response relative to a control, in per cent) was 2.56%.

With `Cc1c(C=O)c2ccccc2n1CCOc1ccccc1`, the inhibition was -14.6%.

For the molecule `Nc1nonc1-c1nc2ccccc2n1Cc1ccc(F)cc1`, the inhibition is 1.66%.

Consider `COc1ccc(C2=NN(c3nc4ccccc4s3)C(=O)C2)cc1`, for which the inhibition was -52%.

Turning to `CCOC(=O)C1=C(C)Nc2nc3ccccc3n2C1c1cccs1` (stereo unspecified), the inhibition was 7.93%.

With `CC1CCN(c2ccc(C(=O)NCc3ccc4c(c3)OCO4)cc2[N+](=O)[O-])CC1`, the inhibition was -1.58%.

As for `O=C(NCCC1CCCCN1S(=O)(=O)c1cccs1)C(=O)Nc1ccc(F)cc1F` (stereo unspecified), the inhibition was 57.9% (active).

For the molecule `CC(=O)Nc1ccc(S(=O)(=O)NCC(=O)OCC(=O)c2ccc[nH]2)cc1`, the inhibition is 2.52%.

Regarding `COc1ccccc1NC(=O)c1cc(Cl)nnc1Cl`, the inhibition is -0.0528%.

Consider `COc1ccc(CC(=O)NCc2nnc(SCC(=O)Nc3nccs3)n2C)cc1`, for which the inhibition was -0.699%.

In the case of `O=C(Nc1ccc(CSc2ccccc2)cc1)c1ccc(CN2CCOCC2)cc1`, the inhibition was 69% (active).

`O=C(Nc1ccccc1C(F)(F)F)c1cc(-c2ccc(O)cc2)on1`: the inhibition was -35.1%.

For `Cc1nnc(N/N=C/c2ccccn2)[nH]c1=O`, the inhibition is 58.1% (active).

`Brc1ccc2ncnc(NCc3cccnc3)c2c1`: the inhibition is 28.6%.

`Cc1c(C)c2cc3c4c(oc3c(C)c2oc1=O)CCCC4`: the inhibition was -27.9%.

With `C/C(=N\NC(=O)c1ccccc1F)c1ccccn1`, the inhibition was 90.2% (active).

Regarding `Cc1cc(C)cc(NC(=O)N2CCC(NC(=O)c3ccc(F)cc3)CC2)c1`, the inhibition was -8.05%.

As to `Cc1cc(Cl)ccc1NC(=S)N1CCC(C(N)=O)(N2CCCCC2)CC1`, the inhibition is 5.02%.

As to `Cc1noc(C)c1C(=O)N(CC(=O)NC1CCCC1)Cc1ccccc1F`, the inhibition was -8.54%.

Regarding `CCCNC(=O)c1cnc(-c2ccccc2)nc1-c1ccccc1`, the inhibition is 17.2%.

For `COc1ccc(C)c(Cn2c(-c3nonc3N)nc3ccccc32)c1`, the inhibition is 65.7% (active).

As for `CCCc1nnc(SCC(=O)Nc2ccc(C(=O)OCC)cc2)o1`, the inhibition was -1.45%.

For the molecule `COc1cc([C@H](Cc2ccccc2)NC(C)=O)oc(=O)c1`, the inhibition was 8.38%.

For the molecule `N#Cc1ccccc1S(=O)(=O)N1CCN(C(=O)c2cc(-c3ccccc3)nn2-c2ccccc2)CC1`, the inhibition was 2.19%.

For the molecule `COc1ccccc1CNC(=O)c1cc(=O)c2ccccc2o1`, the inhibition was -3.35%.

On to `Cc1cc(=O)[nH]c(Nc2cccc(Br)c2)n1`, for which the inhibition is 12.3%.
